Screening data as filed in PubChem.
Shown is part of a subset that was picked to be rich in hits.
AmpC detergent – blocks E. coli AmpC beta-lactamase in detergent assay; Potency, µM (doses to about 114 µM), without a hit: top-dose activity change, negative = inhibition, usual class: inhibitors; hit rate 0.041% among 370,000; AmpC hydrolysis of nitrocefin, absorbance 480 nm, 0.01% Triton; P00811;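 note: potency is the fitted concentration of half-maximal effect; 0% = no-compound wells and -100% = no-enzyme wells; nearly all actives have a fitted effect of over 25% in size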
Target sequence (P00811 whole entry, looked up): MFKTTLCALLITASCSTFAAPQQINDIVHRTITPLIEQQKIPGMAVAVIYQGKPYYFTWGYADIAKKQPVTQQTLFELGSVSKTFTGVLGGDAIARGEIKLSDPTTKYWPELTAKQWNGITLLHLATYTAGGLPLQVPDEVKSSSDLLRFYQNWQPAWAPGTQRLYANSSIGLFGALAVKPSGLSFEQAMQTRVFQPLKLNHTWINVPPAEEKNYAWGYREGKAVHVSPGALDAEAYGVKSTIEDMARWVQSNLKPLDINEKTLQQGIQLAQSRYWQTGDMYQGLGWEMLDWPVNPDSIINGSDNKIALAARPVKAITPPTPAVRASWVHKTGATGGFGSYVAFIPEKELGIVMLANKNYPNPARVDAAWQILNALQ
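20 mM phosphate pH 7.0 + 0.01% (detergent screen) or 0.0001% Triton X-100; 5.3 nM AmpC reagent; cpd preinc 15 min RT; nitrocefin (800 uM stock) to start; A480 q20 s × 4 min; Activity was normalised to no-enzyme and no-compound control wells.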
Cycloheximide cs – counter-screen hit for Shiga toxin inhibitors, cycloheximide; cell reporter, cycloheximide protein synthesis inhibition counterscreen; max response, %; hit rate 12% among 300,000; AID 2314; in the data active = max response mostly above about 13%, no sharp cut-off; inactive = mostly below about 14%; note: read at 38.3 µM for the half of the compounds with a filed dose; 0% is about no effect
AmpC inh no detg – blocks E. coli AmpC beta-lactamase in detergent-free assay; P00811; AmpC nitrocefin hydrolysis, absorbance 480 nm, 0.0001% Triton; Potency, µM (titrated, usually from 57.1 µM), inactives show top-dose activity change, negative = inhibition, most hits filed as inhibitors; hit rate 0.52% among 330,000;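 note: potency is the fitted concentration of half-maximal effect; plate controls were no compound for no effect and no enzyme for full effect; nearly all actives have a fitted effect of over 20% in size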
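AmpC (5.3 nM in the dispensed reagent) in 20 mM phosphate pH 7.0 with 0.01% (detergent screen) or 0.0001% Triton X-100 was preincubated with compounds for 15 min at room temperature. Nitrocefin was then added from an 800 uM solution, and hydrolysis was followed at 480 nm.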
SARS PLP yeast – inhibitors of SARS-CoV papain-like protease in yeast; S. cerevisiae expressing SARS-CoV PLpro, growth rescue; Potency, µM (titrated, usually from 32.9 µM), inactives show at the highest dose activity, positive = growth rescue, usual class: activators; hit rate 0.19% among 330,000; calls by dose curve; note: potency is the fitted concentration of half-maximal effect; 0% is about no effect; nearly all actives have a fitted effect of over 55% in size
AMA1 RON2 block – disrupts binding of P. falciparum AMA1 to RON2; AlphaScreen AMA1-biotinylated RON2 peptide binding; Potency, µM (doses to about 58.2 µM), for the others: top-dose activity change, negative = inhibition, hits mostly inhibitors; hit rate 0.2% among 360,000; AID 720542;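 note: potency is the fitted concentration of half-maximal effect; 0% = vehicle wells and -100% = peptide control; nearly all actives have a fitted effect of over 45% in size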
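AMA1 (3D7) with his tag at 25 nM final met compounds first, then biotinylated RON2 peptide at 25 nM; detection used donor plus acceptor beads, 10 µg/mL apiece, read by AlphaScreen after 30 min at room temperature.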
Shiga inhibitor – Shiga toxin inhibition. AID 2315. inhibition, % at 38.7 µM. hit rate 9.2% among 290,000. Vero cells, Shiga toxin protein synthesis inhibition reporter; in the data active = inhibition mostly above about 28%, no sharp cut-off; inactive = mostly below about 43%; note: 0% is about no effect
An asterisk follows results filed as active; ? = inconclusive; · = no result given; [ ] = another dose, or the depositor's remark. Unless noted, calls come from the whole dose curve; as a rule, active = well fitted curve in the direction sought with a large enough effect; inconclusive = small, poorly fitted or top-dose-only effect, or another doubt; inactive = no such curve, though single readings can be large; an effect the other way counts as inactive or inconclusive.

SMILES	AmpC detergent	Cycloheximide cs	AmpC inh no detg	SARS PLP yeast	AMA1 RON2 block	Shiga inhibitor
Cc1ccccc1-c1nnn(CC(=O)Nc2ccc3c(c2)OCCO3)n1	12%	58*	-25%	-2%	5%	141*
Nc1ccc(-n2cc(-c3ccccc3)[nH]c2=S)cc1	-5%	33*	-21%	-3%	71%	61*
CC(=O)NCCC(Cc1ccccc1)c1ccco1 (stereo not given)	-4%	9	29%	3%	-9%	5
Cc1ccc(C)c(C(=O)CSc2nnnn2C(C)C)c1	4%	62*	-17%	-12%	-4%	54*
COc1ccc(N2C(=O)NC(=O)/C(=C/c3ccc4c(c3)Cc3ccccc3-4)C2=O)cc1	-3%	29*	-26%	-9%	·	34
COc1ccc(CC(=O)N/N=C/c2cccs2)cc1OC	2%	-2	-13%	1%	2%	-4
COc1ccc(NC(=O)c2c(N)no[n+]2[O-])c(OC)c1	-7%	9	-22%	-1%	4%	-13
Brc1ccc(OCc2nc3ccccc3[nH]2)cc1	-1%	55*	-22%	-7%	4%	94*
Cc1ccc(CNC(=O)COC(=O)c2ccc(S(=O)(=O)N3CCCCCC3)cc2)cc1	0%	·	-6%	1%	0%	·
O=C(CN1CCN(CCC(=O)Nc2ccccc2F)CC1)Nc1ccc(Cl)cc1	-4%	7	135%	16%	-4%	8
COc1ccc(NC(=O)c2ccc3c(c2)n(C)c(=O)n3C)cc1	-6%	2	-16%	21%	-21%	-7
Cc1ccc(NC(=O)OC(C)CNC(=O)Oc2cccc(C)c2)cc1 (stereo not given)	0%	38*	96%	0%	8%	74*
COc1cccc(/C=N/Nc2snc(SC)c2C#N)c1	1%	27*	-38%	-7%	33%	67*
COc1ccc(C(=O)NC(=S)N2CCNC(=O)C2)cc1Br	-2%	-7	-4%	0%	104%	-2
CCc1ccc(-c2cn3c(n2)SCC3)cc1	10%	47*	-9%	-2%	1%	68*
Cc1nc(Sc2nnnn2-c2ccccc2)c(C#N)c(C)c1C	?	-4	-11%	-3%	-6%	-4
Cc1ccc(C(=O)c2cc(Br)ccc2N)cc1	-13%	22*	-35%	-5%	-20%	45*
Fc1ccc(N2Cc3ccsc3C=N2)cc1	?	25*	-19%	0%	0%	63*
CC(C)(C)c1ccc(OC(=O)c2cccnc2)cc1	1%	18*	24%	-30%	18%	20
CCOc1ccc(NC(=O)c2[nH]c(C)c(C(C)=O)c2C)cc1	?	31*	-24%	-2%	-5%	43*
COc1ccc(Cl)c2sc(N(Cc3cccnc3)C(C)=O)nc12	1%	-12	5%	-1%	-11%	-3
CCc1c(C)c2ccc(O)c(CN3CCN(c4ccc(OC)cc4)CC3)c2oc1=O	18%	·	·	·	·	·
COC(=O)NNC(=O)c1ccc(C(C)(C)C)cc1	17%	30*	11%	-6%	-13%[11.6 µM]	23*
CCN1CCc2c(sc(-n3cccc3)c2C(C)NC(=O)Nc2ccc(C(=O)OC)cc2)C1 (stereo not given)	21%	·	·	·	·	·
C/C(Cn1cnc([N+](=O)[O-])n1)=N\NC(=O)c1ccccc1F	·	·	·	·	28%	·
CC(=O)c1ccc(NC(=O)Nc2ccccc2)cc1	0%	38*	-44%	-11%	8%	79*
COc1cc(OC)cc(-c2nc3ccccc3s2)c1	?	46*	5%	-9%	76%	72*
Cc1cccc(OCC(=O)Nc2ccccc2N2CCCCC2)c1	-19%	-3	-14%	-9%	21%	-8
COc1ccc(-n2ncc3c2CC(C)(C)CC3NC(=O)C2CCN(C(C)=O)CC2)cc1 (stereo not given)	4%	19*	101%	2%	-4%	23*
